Results: PubChem BioAssay (EPA / NIEHS)
Some structures have more than one record in an assay (separate samples or runs), and their calls can disagree. The source made the active and inactive calls. How the source made its calls: active means hit-call score of the fitted dose curve at least 0.9, where 1 is the maximum; inactive means score below 0.9.

Experiments:
[1] = read-out: TIMP metallopeptidase inhibitor 2 (TIMP2), TIMP2 (gene 7077); assay: BSK_KF3CT_TIMP2: BioMAP Diversity Plus: KF3CT Assay for TIMP metallopeptidase inhibitor 2 (TIMP2) Biomarker Activity (AID 2283071); settings: primary human keratinocytes with fibroblasts; actives raise or lower the signal
Method in brief: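 Human primary keratinocyte/foreskin fibroblast co-culture dosed with chemical and sampled at 24 h. TIMP-2 levels quantified by ELISA; bidirectional fitting against DMSO negative control as baseline.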

[2] = read-out: Transforming growth factor beta 1 (TGFb1), TGFB1 (gene 7040); assay: BSK_KF3CT_TGFb1: BioMAP Diversity Plus: KF3CT Assay for Transforming growth factor beta 1 (TGFb1) Biomarker Activity (AID 2283072); settings: primary human keratinocytes with fibroblasts; actives raise or lower the signal
Method in brief: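 Human keratinocyte plus foreskin fibroblast primary co-culture, dosed with chemical for 24 h. TGF-b1 quantified by ELISA. Activity fitted bidirectionally against DMSO negative control as baseline.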

[3] = read-out: C-C motif chemokine 2 (Homo sapiens) (UniProt P13500); assay: BSK_KF3CT_MCP1: BioMAP Diversity Plus: KF3CT Assay for Monocyte Chemoattractant Protein 1 (MCP1/CCL2) Biomarker Activity (AID 2283073); settings: primary human keratinocytes with fibroblasts; actives raise or lower the signal
Method in brief: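 Human keratinocyte–foreskin fibroblast co-culture; MCP-1 measured by ELISA 24 h after dosing. Bidirectional fit vs DMSO; cytotoxicity tracked by SRB total protein in parallel cultures.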

[4] = read-out: Matrix Metallopeptidase 9 (MMP9), MMP9 (gene 4318); assay: BSK_KF3CT_MMP9: BioMAP Diversity Plus: KF3CT Assay for Matrix Metallopeptidase 9 (MMP9) Biomarker Activity (AID 2283074); settings: primary human keratinocytes with fibroblasts; actives raise or lower the signal;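 on AC50: MMP9 protein level quantified by ELISA in the co-culture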
Method in brief: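 Keratinocyte plus foreskin fibroblast human primary skin co-culture was dosed with chemical and MMP-9 was quantified by ELISA 24 h later. Bidirectional curve fitting used DMSO as negative control and activity baseline.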

[5] = read-out: urokinase plasminogen activator (uPA), PLAU (gene 5328); assay: BSK_KF3CT_uPA: BioMAP Diversity Plus: KF3CT Assay for urokinase plasminogen activator (uPA) Biomarker Activity (AID 2283075); settings: primary human keratinocytes with fibroblasts; actives raise or lower the signal
Method in brief: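 Human keratinocyte plus foreskin fibroblast primary co-culture exposed to chemical for 24 h. uPA levels were quantified by ELISA, and activity was fitted bidirectionally against a DMSO negative-control baseline.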

CD40, CD40 (gene 958) [6] = assay: BSK_LPS_CD40: BioMAP Diversity Plus: LPS Assay for CD40 Biomarker Activity (AID 2283076); settings: primary human HUVEC with PBMC; actives raise or lower the signal
Method in brief: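 HUVEC plus PBMC co-culture stimulated with LPS; CD40 quantified by ELISA 24 h after compound dosing. Fitting was bidirectional relative to DMSO. SRB staining of parallel cultures flagged overt cytotoxicity.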

[7] = read-out: Interleukin-8 (IL8), CXCL8 (gene 3576); assay: BSK_LPS_IL8: BioMAP Diversity Plus: LPS Assay for Interleukin-8 (IL8) Biomarker Activity (AID 2283078); settings: primary human HUVEC with PBMC; actives raise or lower the signal
Method in brief: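 Human umbilical vein endothelial cells co-cultured with PBMC, LPS-stimulated, exposed to compound for 24 h. IL-8 quantified by ELISA; fitted in both directions against DMSO, with SRB total-protein staining of parallel cultures for cytotoxicity.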

[8] = BSK_LPS_SRB: Viability Assessment in the BioMAP Diversity Plus: LPS Assay (AID 2283079); settings: primary human HUVEC with PBMC;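 further: total protein by sulforhodamine B absorbance as a cytotoxicity measure; measured one day after compound addition; fitted in both directions against DMSO so loss or gain of signal counts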
Method in brief: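 Co-culture of human umbilical vein endothelial cells and PBMC, read 24 h after dosing. Total protein by 0.1% SRB staining after 10% TCA fixation, absorbance at 560 nm; bidirectional fit against DMSO.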

[9] = read-out: Monocyte Chemoattractant Protein-1 (MCP1), CCL2 (gene 6347); assay: BSK_LPS_MCP1: BioMAP Diversity Plus: LPS Assay for Monocyte Chemoattractant Protein-1 (MCP1) Biomarker Activity (AID 2283081); settings: primary human HUVEC with PBMC; actives raise or lower the signal;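 on AC50: secreted MCP-1 protein quantified by ELISA in culture supernatant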
Method in brief: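 Human umbilical vein endothelial cells co-cultured with PBMC, LPS-stimulated; secreted MCP-1 measured by ELISA 24 h after compound addition. Bidirectional curve fitting against DMSO baseline; SRB total-protein staining in parallel cultures for cytotoxicity.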

[10] = BSK_LPS_PGE2: BioMAP Diversity Plus: LPS Assay for Prostaglandin E2 (PGE2) Biomarker Activity (AID 2283082); settings: primary human HUVEC with PBMC; actives raise or lower the signal
Method in brief: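 HUVEC plus PBMC co-culture stimulated with LPS; secreted PGE2 quantified by ELISA 24 h after chemical dosing. Activity fitted bidirectionally against DMSO as negative control and baseline; parallel SRB total-protein staining served as cytotoxicity check.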

[11] = read-out: Macrophage colony-stimulating factor (MCSF), CSF1 (gene 1435); assay: BSK_LPS_MCSF: BioMAP Diversity Plus: LPS Assay for Macrophage colony-stimulating factor (MCSF) Biomarker Activity (AID 2283083); settings: primary human HUVEC with PBMC; actives raise or lower the signal
Method in brief: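 HUVEC–PBMC co-culture, M-CSF measured by ELISA 24 h after chemical dosing. Fitted in both directions relative to DMSO as negative control; overt cytotoxicity assessed by SRB total-protein staining in parallel cultures.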

[12] = read-out: Tissue Factor, F3 (gene 2152); assay: BSK_LPS_TissueFactor: BioMAP Diversity Plus: LPS Assay for Tissue Factor Biomarker Activity (AID 2283084); settings: primary human HUVEC with PBMC; actives raise or lower the signal
Method in brief: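 Human umbilical vein endothelial cells co-cultured with PBMC were dosed with compound. Cell-surface CD142 was measured by ELISA 24 h later. Activity was fitted bidirectionally against DMSO, with SRB total-protein staining in parallel cultures for cytotoxicity.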

[13] = read-out: Vascular cell adhesion molecule 1 (VCAM1), VCAM1 (gene 7412); assay: BSK_LPS_VCAM1: BioMAP Diversity Plus: LPS Assay for Vascular cell adhesion molecule 1 (VCAM1) Biomarker Activity (AID 2283086); settings: primary human HUVEC with PBMC; actives raise or lower the signal
Method in brief: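 Human umbilical vein endothelial cells co-cultured with peripheral blood mononuclear cells under LPS stimulation were exposed to test chemical for 24 h. VCAM-1 levels were then measured by ELISA, with bidirectional curve fitting relative to DMSO as negative control and baseline.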

CD38, CD38 (gene 952) = assay: BSK_SAg_CD38: BioMAP Diversity Plus: SAg Assay for CD38 Biomarker Activity (AID 2283087); settings: primary human HUVEC with PBMC; actives raise or lower the signal
Method in brief: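 Fluorescence ELISA of cell-surface CD38 served as the read-out, with either increase or decrease fitted against DMSO controls. Cells were a human umbilical vein endothelium plus PBMC co-culture under SEB/TSST-1 stimulation, measured 24 h after dosing.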

CD69, CD69 (gene 969) = assay: BSK_SAg_CD69: BioMAP Diversity Plus: SAg Assay for CD69 Biomarker Activity (AID 2283089); settings: primary human HUVEC with PBMC; actives raise or lower the signal;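 on AC50: cell surface CD69 protein quantified by ELISA with fluorescence detection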
Method in brief: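 HUVEC co-cultured with PBMC were dosed with chemical, and CD69 was measured by ELISA with fluorescence read-out 24 h later. Bidirectional curve fitting used DMSO as negative control and activity baseline.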

[14] = read-out: Monocyte Chemoattractant Protein-1 (MCP1), CCL2 (gene 6347); assay: BSK_SAg_MCP1: BioMAP Diversity Plus: SAg Assay for Monocyte Chemoattractant Protein-1 (MCP1) Biomarker Activity (AID 2283090); settings: primary human HUVEC with PBMC; actives raise or lower the signal
Method in brief: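 MCP-1 levels in the endothelial–PBMC SAg co-culture were quantified by ELISA at 24 h post-dosing; both increases and decreases versus DMSO scored. Cytotoxicity monitored by SRB total protein in parallel cultures.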

[15] = read-out: E-selectin (Homo sapiens) (UniProt P16581); assay: BSK_LPS_Eselectin: BioMAP Diversity Plus: LPS Assay for Eselectin Biomarker Activity (AID 2283077); settings: primary human HUVEC with PBMC; actives raise or lower the signal
Method in brief: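 Human umbilical vein endothelial cells co-cultured with PBMC under LPS stimulation; cell-surface E-selectin measured by ELISA 24 h after dosing. Change in either direction versus DMSO, with SRB total-protein staining in parallel cultures for cytotoxicity.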

[16] = read-out: Interleukin-1 alpha (IL1a), IL1A (gene 3552); assay: BSK_LPS_IL1a: BioMAP Diversity Plus: LPS Assay for Interleukin-1 alpha (IL1a) Biomarker Activity (AID 2283080); settings: primary human HUVEC with PBMC; actives raise or lower the signal
Method in brief: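 Human umbilical vein endothelial cells co-cultured with PBMC and stimulated with LPS; IL-1a measured by ELISA 24 h after dosing. Bidirectional fitting against DMSO; cytotoxicity checked by SRB staining in parallel cultures.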

CD40, CD40 (gene 958) [17] = assay: BSK_SAg_CD40: BioMAP Diversity Plus: SAg Assay for CD40 Biomarker Activity (AID 2283088); settings: primary human HUVEC with PBMC; actives raise or lower the signal
Method in brief: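 HUVEC plus PBMC co-culture, superantigen-activated, with CD40 read by ELISA 24 h after dosing. Curves fitted in both directions against DMSO. Overt cytotoxicity checked by parallel SRB total-protein staining.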

[18] = read-out: Tumor necrosis factor (Homo sapiens) (UniProt P01375); assay: BSK_LPS_TNFa: BioMAP Diversity Plus: LPS Assay for Tumour Necrosis Factor alpha (TNFa) Biomarker Activity (AID 2283085); settings: primary human HUVEC with PBMC; actives raise or lower the signal
Method in brief: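 Human umbilical vein endothelial cells co-cultured with PBMC were exposed to test chemical and TNFa measured by ELISA 24 h after dosing. Bidirectional curve fitting was done relative to DMSO as negative control and baseline.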

Measured: AC50

Sequence of E-selectin (Homo sapiens) (P16581 whole entry, looked up): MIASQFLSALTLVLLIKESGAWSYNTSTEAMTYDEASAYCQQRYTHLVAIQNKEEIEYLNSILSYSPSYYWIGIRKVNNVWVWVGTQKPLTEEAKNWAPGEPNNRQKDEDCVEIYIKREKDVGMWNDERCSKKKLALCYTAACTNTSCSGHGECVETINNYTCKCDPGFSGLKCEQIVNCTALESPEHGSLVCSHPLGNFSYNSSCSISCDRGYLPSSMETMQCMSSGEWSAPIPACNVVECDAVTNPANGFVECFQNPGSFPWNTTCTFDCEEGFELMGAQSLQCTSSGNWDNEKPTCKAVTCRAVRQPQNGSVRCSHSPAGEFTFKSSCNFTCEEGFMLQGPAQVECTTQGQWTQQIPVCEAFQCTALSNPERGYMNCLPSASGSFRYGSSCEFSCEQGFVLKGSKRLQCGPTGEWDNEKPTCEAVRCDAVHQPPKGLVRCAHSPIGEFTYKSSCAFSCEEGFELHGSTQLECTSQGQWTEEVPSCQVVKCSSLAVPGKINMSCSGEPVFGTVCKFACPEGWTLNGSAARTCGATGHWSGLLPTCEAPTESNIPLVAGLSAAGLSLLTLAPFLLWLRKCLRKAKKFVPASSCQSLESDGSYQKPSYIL
Sequence of Tumor necrosis factor (Homo sapiens) (P01375 whole entry, looked up): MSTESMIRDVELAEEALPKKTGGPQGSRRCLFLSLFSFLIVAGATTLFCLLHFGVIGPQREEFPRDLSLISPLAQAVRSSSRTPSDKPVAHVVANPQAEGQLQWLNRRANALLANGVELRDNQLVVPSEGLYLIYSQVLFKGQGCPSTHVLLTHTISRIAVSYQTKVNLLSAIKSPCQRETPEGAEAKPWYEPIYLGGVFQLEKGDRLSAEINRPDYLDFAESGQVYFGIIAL

CC(C)(c1ccccc1)c1ccc(O)c(C(C)(C)c2ccccc2)c1
active: [1] 2.17 µM | [2] 2.83 µM | [3] 4.19 µM | [4] 2.41 µM | [5] 2.85 µM | CD40, CD40 (gene 958) [6] 12.3 µM | [7] 12 µM | [8] 12.7 µM | [9] 10.1 µM | [11] 9.66 µM | [12] 12.6 µM | [13] 12.9 µM | CD38, CD38 (gene 952) 10.5 µM | CD69, CD69 (gene 969) 11.9 µM | [14] 9.77 µM
inactive: [10]

CN(C)N=O
not listed: [1] | [18]
inactive: all other assays above

COC[C@H](C)N(C(=O)CCl)c1c(C)csc1C
not listed: [16] | [18]
inactive: all other assays above

Nc1ncc([N+](=O)[O-])s1
not listed: [1] | [8]
inactive: all other assays above

C=CC(=O)OCCCCCC(C)C
not listed: [1] | [8] | [18]
inactive: all other assays above

CC(C)(C)CC(C)(C)c1ccc(O)cc1
active: [3] 6.72 µM | [4] 9.64 µM | [5] 9.6 µM | CD40, CD40 (gene 958) [6] 7.8 µM | [15] 11.7 µM | [7] 13.9 µM | [8] 12.9 µM | [16] 8.47 µM | [9] 10.5 µM | [11] 9.26 µM | [12] 9.02 µM | [18] 10 µM | CD38, CD38 (gene 952) 7.91 µM | CD40, CD40 (gene 958) [17] 7.96 µM | CD69, CD69 (gene 969) 11.5 µM | [14] 9.24 µM
inactive: [10]

COC(=O)Cc1ccccc1
active: CD40, CD40 (gene 958) [17] 31.3 µM
inactive: [3] | [4] | [5] | CD40, CD40 (gene 958) [6] | [15] | [7] | [8] | [9] | [10] | [11] | [12] | [13] | CD38, CD38 (gene 952) | CD40, CD40 (gene 958) [17] | CD69, CD69 (gene 969) | [14]
